Data published in PubChem BioAssay (NCATS).
Several values for one entry are separate records, joined by “and”; a condition that tells them apart may be missing. Equal entries are not always repeated. Inconclusive results are not listed. Activity calls are given as the source filed them. Unless noted, calls follow the shape of the dose curve; as a rule, active = well fitted curve in the direction sought with a large enough effect; inconclusive = small, poorly fitted or top-dose-only effect, or another doubt; inactive = no such curve, though single readings can be large; an effect the other way counts as inactive or inconclusive.

Assays:
[1] = Cell Viability - BJ (AID 421; calls by dose curve;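 also: potency is read from the fitted curve at half-maximal effect; cells exposed to compound for 40 hours at 37 °C before readout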); settings: BJ fibroblast viability, qHTS
Outline: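 Quantitative HTS: ATP depletion in BJ cells after 40 hr compound exposure in complete culture medium, detected with CellTiter-Glo; AC50 from standard Hill fits.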

[2] = Cell Viability - Jurkat (AID 426;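 active = dose-dependent loss of cell ATP signal giving a full or clear fitted curve, ranked by lower potency value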; also: potency is read from the fitted curve at half-maximal effect); settings: qHTS
Outline: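 Jurkat (clone E6-1, human T-cell leukemia) cells, 5000/well in complete medium, were exposed to compound for 40 hr at 37 °C. Viability was read as intracellular ATP by CellTiter-Glo luminescence; AC50 came from Hill fits of concentration-response data.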

[3] = Cell Viability - HepG2 (AID 433; calls by dose curve;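 also: potency is read from the fitted curve at half-maximal effect; potency for ATP loss meaning cytotoxicity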); settings: qHTS
Outline: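 HepG2 hepatocellular carcinoma cells (1500/well) were treated with compounds for 40 h at 37 °C in complete medium; intracellular ATP was read by CellTiter-Glo luminescence. Data were normalized to DMSO and 100 uM tamoxifen, and AC50 came from Hill fits.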

[4] = Cell Viability - MRC5 (AID 434; calls by dose curve;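 also: potency is read from the fitted curve at half-maximal effect; potency reflects cytotoxicity seen as loss of intracellular ATP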); settings: MRC5 lung fibroblast viability, qHTS
Outline: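 MRC5 normal human lung fibroblasts, 1500 cells/well, exposed to compound for 40 hr at 37 C. Cellular ATP was read by CellTiter-Glo luminescence; data normalized to DMSO and 100 uM tamoxifen, with AC50 from Hill fits.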

[5] = Cell Viability - N2a (AID 540); settings: N2a mouse neuroblastoma cell viability; activity change, negative = cytotoxicity: at 92.2 µM (top of the series); also: nearly all actives have a fitted effect of over 45% in size; also: potency is read from the fitted curve at half-maximal effect;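 as to activity change, negative = cytotoxicity: plate controls were DMSO alone for no effect and tamoxifen control for full effect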
Outline: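 Mouse neuroblastoma N2a cells (1500/well) were preincubated 5 hr at 37 °C, then exposed to compounds for 40 hr at 37 °C in complete medium. Viability was read as intracellular ATP by CellTiter-Glo luminescence; AC50 from Hill fits.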

[6] = Cell Viability - NIH 3T3 (AID 541); settings: NIH 3T3 cell viability, qHTS; activity change, negative = cytotoxicity: at 92.2 µM (top of the series); also: nearly all actives have a fitted effect of over 25% in size; also: potency is read from the fitted curve at half-maximal effect;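 as to activity change, negative = cytotoxicity: plate controls were DMSO alone for no effect and tamoxifen positive control for full effect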
Outline: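 NIH 3T3 mouse embryo fibroblasts (1000 cells/well) were plated in complete medium and treated with compound for 40 hr at 37 °C. Viability was read as intracellular ATP by CellTiter-Glo luminescence; AC50 values came from Hill-equation fits of concentration-response data.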

[7] = Cell Viability - HUV-EC-C (AID 542); also: nearly all actives have a fitted effect of over 35% in size; also: potency is read from the fitted curve at half-maximal effect; as to activity change, negative = cytotoxicity: % is scaled to controls: 0 for no effect and ±100 for the full control effect
Outline: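 HUV-EC-C normal human vascular endothelial cells, 1000 cells/well, pre-incubated 5 hr at 37 °C, then exposed to compounds for 40 hr at 37 °C in complete medium. Viability measured as intracellular ATP by CellTiter-Glo luminescence; AC50 from Hill fits.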

[8] = Cell Viability - H-4-II-E (AID 543); also: nearly all actives have a fitted effect of over 35% in size; also: potency is read from the fitted curve at half-maximal effect
Outline: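 Rat hepatoma H-4-II-E cells (1500/well) were plated, incubated 5 hr at 37 °C, then exposed to compounds for 40 hr at 37 °C. Cellular ATP was read by CellTiter-Glo luminescence; AC50 came from Hill-equation fits of concentration-response data.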

[9] = Cell Viability - SH-SY5Y (AID 544); also: nearly all actives have a fitted effect of over 55% in size; also: potency is read from the fitted curve at half-maximal effect
Outline: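 Human neuroblastoma SH-SY5Y cells (1500/well) in complete medium were exposed to compounds for 40 hr at 37 °C; intracellular ATP was then quantified by CellTiter-Glo luminescence after 20 min at room temperature. AC50 came from Hill-equation concentration-response fits.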

[10] = Cell Viability - Renal Proximal Tubule (AID 545); settings: renal proximal tubule cells viability; activity change, negative = cytotoxicity: at 91.7 µM (top of the series); also: nearly all actives have a fitted effect of over 40% in size; also: potency is read from the fitted curve at half-maximal effect;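 as to activity change, negative = cytotoxicity: 0% = DMSO only and -100% = 100 µM tamoxifen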
Outline: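 Primary rat renal proximal tubule cells (1000/well) were treated with compounds for 40 hr at 37 °C in complete medium. Intracellular ATP was measured by CellTiter-Glo luminescence, and AC50 values came from Hill-equation fits of concentration-response data.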

[11] = Cell Viability - Mesenchymal (AID 546);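 also: cells exposed to compound for 40 hours before reading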; also: potency is read from the fitted curve at half-maximal effect;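 as to activity change, negative = cytotoxicity: 0% = DMSO only and -100% = 100 µM tamoxifen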
Outline: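 Human kidney mesenchymal cells from normal renal glomeruli, 1000 cells/well, rested 5 hr at 37 °C, then treated 40 hr at 37 °C in complete medium. Cellular ATP read by CellTiter-Glo luminescence; AC50 from Hill-equation fits.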

[12] = target: Mitogen-activated protein kinase 10 (Mus musculus) (UniProt Q61831); test: JNK3 AlphaScreen Assay (AID 530; active = well fitted curve in either direction with a large enough effect, not every such curve was filed as active;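 also: kinase came from lysate of stimulated human HepG2 cells; signal reports phosphorylation of biotinylated GST-cJun 1-79 at Ser73 with 10 µM ATP; % is scaled to controls: 0 for no effect and ±100 for the full control effect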)
Outline: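 qHTS format: compounds tested as titrations against IL-1beta/TNF-alpha-activated HepG2 lysate JNK3 with biotin-GST-cJun substrate and 10 uM ATP at room temperature. Loss of anti-phospho-cJun AlphaScreen signal indicates inhibition.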

[13] = target: Glucocorticoid receptor (Homo sapiens) (UniProt P04150); test: GR-GFP Redistribution (AID 450;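 active = compounds whose dose series gives a full or clear partial fitted curve of increased nuclear translocation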; also: potency is read from the fitted curve at half-maximal effect); settings: U2OS GR-GFP nuclear translocation, laser cytometry, 2 h
Chain of Glucocorticoid receptor (Homo sapiens) (P04150 whole entry, looked up, the tested form may be a part): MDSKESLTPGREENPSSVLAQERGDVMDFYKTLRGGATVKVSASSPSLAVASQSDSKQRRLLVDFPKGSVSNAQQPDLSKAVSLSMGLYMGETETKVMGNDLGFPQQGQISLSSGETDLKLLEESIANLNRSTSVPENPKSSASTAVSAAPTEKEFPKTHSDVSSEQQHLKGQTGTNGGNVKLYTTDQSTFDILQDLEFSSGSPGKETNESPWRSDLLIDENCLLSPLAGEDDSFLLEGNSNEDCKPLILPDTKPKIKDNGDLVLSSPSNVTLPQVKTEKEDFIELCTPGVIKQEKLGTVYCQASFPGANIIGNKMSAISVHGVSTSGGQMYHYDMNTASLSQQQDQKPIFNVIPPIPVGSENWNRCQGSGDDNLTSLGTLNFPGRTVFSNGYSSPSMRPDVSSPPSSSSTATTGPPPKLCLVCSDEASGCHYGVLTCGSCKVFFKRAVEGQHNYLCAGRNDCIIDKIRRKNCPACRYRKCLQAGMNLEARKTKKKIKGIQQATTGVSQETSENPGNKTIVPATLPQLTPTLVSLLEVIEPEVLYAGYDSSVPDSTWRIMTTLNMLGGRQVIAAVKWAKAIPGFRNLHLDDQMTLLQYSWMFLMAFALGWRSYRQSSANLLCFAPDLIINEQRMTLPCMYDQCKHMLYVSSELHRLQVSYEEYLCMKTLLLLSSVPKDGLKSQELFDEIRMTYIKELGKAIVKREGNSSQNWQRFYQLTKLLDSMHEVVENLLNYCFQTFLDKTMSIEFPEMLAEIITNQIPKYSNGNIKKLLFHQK

[14] = target: Glucocorticoid receptor (Homo sapiens) (UniProt P04150); test: GR-EFC Redistribution (AID 451; calls by dose curve; also: potency is read from the fitted curve at half-maximal effect); settings: CHO-K1 GR-EFC translocation, beta-gal luminescence, 2 h
Outline: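 CHO-K1 cells expressing nuclear EA and GR-ED fragments of b-gal; compounds titrated up to 46 uM final, 2 h at 37 C. GR nuclear translocation read as complemented b-gal luminescence after 1 h RT detection.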

[15] = target: 3',5'-cyclic-AMP phosphodiesterase 4B (Homo sapiens) (UniProt Q07343); test: qHTS Assay for Inhibitors of PDE-IV (AID 607; active = well fitted activation curve with a large enough effect in the main read-out, with a control signal flat, not every such curve was filed as active; also: % of control where 0% means no effect)
Chain of 3',5'-cyclic-AMP phosphodiesterase 4B (Homo sapiens) (Q07343 whole entry, looked up): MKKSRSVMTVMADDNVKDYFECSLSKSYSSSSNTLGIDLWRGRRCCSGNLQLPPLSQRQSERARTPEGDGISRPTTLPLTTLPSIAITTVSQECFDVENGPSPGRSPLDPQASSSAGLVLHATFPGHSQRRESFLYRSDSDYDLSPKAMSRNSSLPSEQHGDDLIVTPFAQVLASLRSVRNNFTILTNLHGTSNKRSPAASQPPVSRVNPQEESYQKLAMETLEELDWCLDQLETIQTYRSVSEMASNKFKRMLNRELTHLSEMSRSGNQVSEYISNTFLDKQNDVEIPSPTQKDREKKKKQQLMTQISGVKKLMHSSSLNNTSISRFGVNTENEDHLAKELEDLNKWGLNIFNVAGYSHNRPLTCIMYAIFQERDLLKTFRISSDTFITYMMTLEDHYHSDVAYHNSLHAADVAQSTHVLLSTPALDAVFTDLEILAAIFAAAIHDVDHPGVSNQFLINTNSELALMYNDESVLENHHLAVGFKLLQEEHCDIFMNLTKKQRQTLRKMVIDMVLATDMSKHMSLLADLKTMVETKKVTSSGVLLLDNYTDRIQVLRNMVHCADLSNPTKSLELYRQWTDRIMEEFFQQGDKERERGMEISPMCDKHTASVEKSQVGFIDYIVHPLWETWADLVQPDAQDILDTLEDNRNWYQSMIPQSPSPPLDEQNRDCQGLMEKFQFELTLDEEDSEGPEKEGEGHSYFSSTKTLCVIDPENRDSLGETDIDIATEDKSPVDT
Outline: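 Live HEK293 cells with a modified cyclic nucleotide-gated (CNG) channel report intracellular cAMP via membrane-potential dye fluorescence (ex 535/em 590 nm). Endogenous PDE-IV was targeted. Compounds were tested at up to 22.9 uM final; RO 20-1724 100 uM served as control.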

[16] = NFAT Signaling Pathway (AID 444; active = well fitted curve in either direction with a large enough effect, not every such curve was filed as active;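 also: carbachol stimulus at about its EC50 of 1 µM final; % is scaled to controls: 0 for no effect and ±100 for the full control effect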); settings: Jurkat NFAT-bla M1, carbachol, beta-lactamase ratio, 5 h
Outline: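 Jurkat cells with NFAT-driven β-lactamase reporter and co-expressed M1 receptor, stimulated with carbachol (final 1 uM, ~EC50), compound titration, 5 h at 37 °C. CCF4 loaded 1 h at RT; 460/530 nm ratio gave %activity and AC50.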

[17] = at 38 µM (top of the series) unless noted

C[C@H]1CC[C@@H]2[C@@H](C)[C@H]3[C@H](C[C@H]4[C@@H]5CC=C6CC(O[C@@H]7O[C@H](CO)[C@H](O)[C@H](O[C@@H]8O[C@H](CO)[C@@H](O)[C@H](O)[C@H]8O)[C@H]7O[C@H]7O[C@@H](C)[C@H](O)[C@@H](O)[C@H]7O)CC[C@]6(C)[C@H]5CC[C@]34C)N2C1 (stereo not given in full)
active: Potency [1] 35 µM | Potency [2] 32.5 µM | Potency [3] 23.7 µM | Potency [4] 45 µM | Potency [5] 31.6 µM | Potency [6] 31.6 µM | Potency [7] 31.6 µM | Potency [8] 31.6 µM | Potency [9] 31.6 µM | activity change, negative = cytotoxicity [10] -101% | Potency [11] 31.6 µM

COC1=CC(=O)O[C@@H](/C=C/c2ccccc2)C1
inactive: Potency [1] > 92 µM | Potency [2] > 92 µM | Potency [3] > 92 µM | Potency [4] > 92 µM | outcome [12] | Potency [5] | Potency [6] | Potency [7] | Potency [9] | Potency [10] | Potency [11]

CCCCCCC(C)(C)c1ccc([C@@H]2C[C@H](O)CC[C@H]2CCCO)c(O)c1
inactive: Potency [13] > 46 µM | Potency [14] > 46 µM | outcome [12] | Potency [15]

CCCCCl
inactive: Potency [1] > 92 µM | Potency [2] > 92 µM | Potency [3] > 92 µM | Potency [4] > 92 µM | Potency [5] | Potency [6] | Potency [7] | Potency [8] | Potency [9] | Potency [10] | Potency [11]

C=CCN=C=S
inactive: Potency [1] > 92 µM | Potency [2] > 92 µM | Potency [3] > 92 µM | Potency [4] > 92 µM | outcome [12] | Potency [5] | Potency [6] | Potency [7] | Potency [8] | Potency [9] | Potency [10] | Potency [11]

NC(N)=NOCC[C@H](N)C(=O)O
inactive: activity change, negative = inhibition ([16]; at 17.2 µM (top of the series)) -0.483% | activity change, negative = inhibition ([16]; at 38 µM (top of the series)) 17% | Potency [13] > 46 µM and > 20.6 µM | Potency [14] > 46 µM and > 20.6 µM | outcome [12] | Potency [15]

O=[N+]([O-])c1ccccc1
inactive: Potency [1] > 92 µM | Potency [2] > 92 µM | Potency [3] > 92 µM | Potency [4] > 92 µM | Potency [5] | Potency [6] | Potency [7] | Potency [8] | Potency [9] | Potency [10] | Potency [11]

NC(=O)COc1c(F)cc(SCCNS(=O)(=O)c2ccccc2)cc1F
inactive: activity change, negative = inhibition [16, 17] 20.9% | Potency [13] > 46 µM | Potency [14] > 46 µM | outcome [12] | Potency [15]

COc1ccc2c(c1OC)C(=O)OC2C1c2cc3c(cc2CCN1C)OCO3 (stereo not given)
inactive: Potency [1] > 92 µM | Potency [2] > 92 µM | Potency [3] > 92 µM | Potency [4] > 92 µM | Potency [5] | Potency [6] | Potency [7] | Potency [8] | Potency [9] | Potency [10] | Potency [11]

ClCC1CO1 (stereo not given)
inactive: Potency [1] > 92 µM | Potency [2] > 92 µM | Potency [3] > 92 µM | Potency [4] > 92 µM | outcome [12] | Potency [5] | Potency [6] | Potency [7] | Potency [8] | Potency [9] | Potency [10] | Potency [11]

O=CC=O
inactive: Potency [1] > 92 µM | Potency [2] > 92 µM | Potency [3] > 92 µM | Potency [4] > 92 µM | Potency [5] | Potency [7] | Potency [8] | Potency [10] | Potency [11]
active: Potency [6] 12.6 µM

C[N+](C)(C)CCOC(=O)CBr
inactive: activity change, negative = inhibition [16, 17] 13.9% | Potency [13] > 46 µM | Potency [14] > 46 µM | Potency [15]

Clc1ccc(N2C[C@H]3CC[C@@H](C2)N3)nn1
inactive: activity change, negative = inhibition [16, 17] -11.9% | Potency [13] > 46 µM | Potency [14] > 46 µM | outcome [12] | Potency [15]

COc1ccc(OC)c(C(O)C(C)N)c1 (stereo not given)
inactive: Potency [13] > 20.6 µM

CCOC(=O)c1ccccc1C(=O)OCC
inactive: Potency [1] > 92 µM | Potency [2] > 92 µM | Potency [3] > 92 µM | Potency [4] > 92 µM | Potency [5] | Potency [6] | Potency [7] | Potency [8] | Potency [9] | Potency [10] | Potency [11]

CC(C)[C@@]1(NC(=O)[C@@H]2C[C@@H]3c4cccc5[nH]cc(c45)C[C@H]3N(C)C2)O[C@@]2(O)[C@@H]3CCCN3C(=O)[C@H](Cc3ccccc3)N2C1=O
inactive: activity change, negative = inhibition [16, 17] -22.9% [at 17.2 µM] | Potency [13] > 20.6 µM

CC(C)Nc1ccc(Nc2ccccc2)cc1
active: Potency [2] 22.8 µM | activity change, negative = cytotoxicity [5] -116% | activity change, negative = cytotoxicity [6] -150% | Potency [7] 12.6 µM | Potency [8] 25.1 µM | Potency [9] 10 µM

[O]=[Cr](=[O])([OH])[O][Cr](=[O])(=[O])[OH]
inactive: Potency [11]
active: Potency [1] 19.5 µM and 13.4 µM and 4.66 µM | Potency [2] 1.88 µM and 3.05 µM and 549 nM | Potency [3] 12.2 µM and 14.7 µM and 7.52 µM | Potency [4] 4.16 µM and 11.5 µM and 9.77 µM | Potency [5] 39.8 µM and 25.1 µM | activity change, negative = cytotoxicity [5] -124% | Potency [6] 15.8 µM | activity change, negative = cytotoxicity [6] -141% and -151% | Potency [7] 3.98 µM and 20 µM and 5.01 µM | Potency [9] 316 nM and 15.8 µM and 3.98 µM | Potency [10] 2.51 µM and 7.94 µM and 501 nM
